The list is not random: actives were taken first. Their share in the collection is about 0.82%.
Cardiac RTF inh: cardiac RTF calcium desensitization; inhibition, % at 7.15 µM; IANBD-labeled cardiac RTF, Ca2+ fluorescence; 340,000 compounds, 0.12% hits;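 active = inhibition above the mean inhibition of all tested compounds plus 3 SD, cut at about 17% in these data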;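 also: assay run at fixed EC70 calcium of 1.6 mM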
eLon inh: inhibits E. coli Lon protease; inhibition, % at 7.94 µM; purified E. coli Lon protease, fluorescence polarization; AID 602123; P0A9M0; 360,000 compounds, 0.42% hits; in the data active = inhibition above about 13%, passing the limit was not always enough;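 also: 0% = enzyme with probe and DMSO and 100% = no enzyme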
Target sequence (P0A9M0 whole entry, looked up): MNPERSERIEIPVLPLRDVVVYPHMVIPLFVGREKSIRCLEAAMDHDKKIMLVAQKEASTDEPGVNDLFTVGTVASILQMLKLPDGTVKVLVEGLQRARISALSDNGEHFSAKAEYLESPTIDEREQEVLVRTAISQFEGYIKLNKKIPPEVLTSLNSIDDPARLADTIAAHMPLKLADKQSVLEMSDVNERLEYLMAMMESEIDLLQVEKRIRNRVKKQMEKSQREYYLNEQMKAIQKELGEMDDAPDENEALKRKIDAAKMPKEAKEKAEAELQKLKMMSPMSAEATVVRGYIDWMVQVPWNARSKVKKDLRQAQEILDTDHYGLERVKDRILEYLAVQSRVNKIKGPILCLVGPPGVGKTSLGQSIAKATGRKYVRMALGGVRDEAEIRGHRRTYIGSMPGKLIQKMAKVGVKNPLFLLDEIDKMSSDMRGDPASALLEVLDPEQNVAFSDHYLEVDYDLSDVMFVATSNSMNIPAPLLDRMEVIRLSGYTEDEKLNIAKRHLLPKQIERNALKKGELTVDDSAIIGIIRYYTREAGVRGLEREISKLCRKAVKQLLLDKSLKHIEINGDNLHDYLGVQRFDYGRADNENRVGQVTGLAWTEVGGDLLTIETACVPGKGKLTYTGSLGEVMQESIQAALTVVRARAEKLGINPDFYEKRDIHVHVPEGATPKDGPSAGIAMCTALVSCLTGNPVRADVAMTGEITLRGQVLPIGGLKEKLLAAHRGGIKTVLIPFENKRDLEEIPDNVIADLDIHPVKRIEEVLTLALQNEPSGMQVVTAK
C-LANA FP: inhibitors of KSHV LANA C-terminal domain DNA binding; MBP-C-LANA/FAM-LBS DNA binding, fluorescence polarization; inhibition, % at 9 µM; 340,000 compounds, 0.078% hits; AID 504423;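 active = highest replicate inhibition at or above 60% at 9 µM, even if other replicates fall short; inactive = all replicates below 60% inhibition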;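 also: 0% = neutral control wells and 100% = 4 µM acridine orange control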
Keap1 Nrf2 FP: inhibitors of human Keap1-Nrf2 protein-protein interaction. Q14145. Keap1 Kelch-Nrf2 peptide fluorescence polarization, 1536-well. inhibition, % at 9.4 µM. 340,000 compounds, 0.15% hits. AID 504523; in the data active = inhibition above about 12%;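 also: human Keap1 Kelch domain with fluorescein labeled Nrf2 9mer peptide probe; 0% = neutral control wells and 100% = peptide positive control; higher means more block of Keap1 binding to Nrf2 peptide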
cardiac RTF act: cardiac RTF calcium sensitization; IANBD-labeled TnC RTF fluorescence at EC20 calcium; 0% EC20 calcium, 100% full calcium; activation, % at 7.2 µM; AID 493008; P19429+P45379; 340,000 compounds, 0.24% hits;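 active = activation above the mean over all tested compounds plus 3 SD, cut at about 30% in these data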;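 also: rise in fluorescence read as greater calcium sensitivity of cardiac thin filaments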
Numbers without * were called inactive; i = inactive; nt = not tested or not shown; + = active, no number.

SMILES	Cardiac RTF inh	eLon inh	C-LANA FP	Keap1 Nrf2 FP	cardiac RTF act
CCOc1ccc(-n2c(Cc3cc(=O)[nH]c(=O)[nH]3)nnc2SCC)cc1	2	6	0	-6	-3
COc1cc(S(=O)(=O)Nc2ccc3c(c2)C(=O)N(C)C3=O)ccc1NC(C)=O	3	-8	4	1	0
COc1ccc([C@H]2CC(=O)C=C(c3cccc(NC(C)=O)c3)C2)cc1	1	3	2	-2	1
CNc1ncnc(Sc2ccc(Cl)cc2)c1[N+](=O)[O-]	nt	-4	nt	nt	nt
CN(C)NC(=O)c1ccc([N+](=O)[O-])s1	5	3	0	-3	31*
CCN1/C(=C/C=C/c2oc3ccc(-c4ccccc4)cc3[n+]2CC)Oc2ccc(-c3ccccc3)cc21	i	nt	10	-212	998*
COc1ccccc1-[n+]1c(C)cc(/C=C2\Sc3ccccc3N2C)cc1C	-62	-204	-16	-10	48*
Cc1ccc(CNC(=O)c2cccc3c2C(=O)c2ccc(N4CCCCC4)cc2S3(=O)=O)cc1	-84	-88	15	-2	65*
COc1ccc2sc(-c3ccccc3OC)c(C#CC(C)(C)O)c2c1	-9	5	70*	-1	3
O=C(O)c1ccc(NC2=C(Cl)C(=O)c3ccccc3C2=O)cc1	0	0	4	9.3*	5
CCOC(=O)CC(=O)CSc1nc(-c2ccc3c(c2)OCO3)cc(C(F)(F)F)c1C#N	-12	-28	7	1	40*
CCc1ccc(C2C(C#N)=C(N)C(C#N)(C#N)C3=CCC(C(C)(C)C)CC32)cc1 (stereo not given)	-21	26*	10	4	5
COc1cc2c3c(c1OC)C(=O)CC3CCCC2 (stereo not given)	nt	5	nt	nt	nt
CCOC(=O)[C@]12CCC=C1N(Cc1ccc3c(c1)OCO3)C(=O)[C@H](CC(=O)NCc1ccccc1)C2	nt	3	nt	nt	nt
N/C(=N\c1nc2c(c(=O)[nH]1)CCC2)Nc1ccccc1C(F)(F)F	17*	-3	0	-3	1
Cc1ccc(/C=C2/NC(=O)N(Cc3ccccc3F)C2=O)s1	-72	-51	16	-1	35*
CCN(CC)c1ccc2cc(C(C)=O)c(=O)oc2c1	-186	i	7	-74	153*
COc1ccccc1NC(=O)CSc1nnc(CC(=O)Nc2ccccc2F)n1C	1	-16	-3	2	7
CCCCCCCCN1C(=O)[C@H](CC(=O)N2CCN(C(=O)C3CC3)CC2)C[C@@]2(C(=O)OC)CCCCC=C12	nt	-3	nt	nt	nt
CN(C(=O)CSc1nc(C2CC2)n(-c2ccccc2)n1)C1CCS(=O)(=O)C1 (stereo not given)	-2	-11	1	-4	5
NC(=O)c1cc[n+](CC2=C(C(=O)O)N3C(=O)[C@@H](NC(=O)C(c4ccccc4)S(=O)(=O)[O-])[C@H]3SC2)cc1 (stereo not given in full)	8	32	102*	23*	-9
O=C(/C=C/c1ccccc1)c1ccc2c(c1)OCO2	-4	4	2	0	9
Cc1ccc2cc(C(c3nnnn3C3CCCC3)N(Cc3ccccc3)Cc3ccco3)c(=O)[nH]c2c1 (stereo not given)	0	-6	0	0	1
Cc1cccc(N2CCN(C(=O)Cc3ccccc3[N+](=O)[O-])CC2)c1C	3	0	0	-1	-6
O=C(Nc1nc2c(s1)CN(Cc1ccccc1)CC2)c1cccc(S(=O)(=O)N2CCc3ccccc32)c1	-74	-113	9	-6	67*
SMILES	Cardiac RTF inh	eLon inh	C-LANA FP	Keap1 Nrf2 FP	cardiac RTF act
CCN1C(=O)/C(=C/C=C2/Sc3ccccc3N2CCO)SC1=S	-3	-137	-1	-8	-2
O=C(O)Cc1ccc(N=Nc2c(O)c(C(=O)O)cc3ccccc23)cc1	17	15	92*	-2	-19
CCCCNC(=O)COC(=O)c1c2c(nc3ccccc13)/C(=C\c1cccs1)CC2	-11	-58	3	-4	37*
CCCCCCC(=O)O	-6	-3	-2	-1	2
CN(C)c1ccc(/C=C/c2nc3ccccc3c(=O)n2CCO)cc1	-135	-415	12	-57	38*
COc1ccc(C(C)NC(=O)C2CCN(CCCc3ccccc3)CC2)cc1OC (stereo not given)	nt	-7	nt	nt	nt
COc1ccc(Cn2cc(CN3CC(N4CCN(C5CCN(C)CC5)CC4)CS3(=O)=O)nn2)cc1 (stereo not given)	nt	-8	nt	nt	nt
Cc1nn(Cc2c(F)c(F)c(F)c(F)c2F)c(C)c1NC(=O)c1nn(C)c(C)c1Br	2	9	-1	2	47*

Compound activity deposited in PubChem by several laboratories.
